Rows were chosen to be rich in hits. Some 1.9% of all compounds tested hit in one or more screens of this group.
BJeLR lethal: MLPCN primary cell-based screen for lethality selective to Ras in HRASV12 cells | BJeLR (HRASV12) viability, CellTiter-Glo ATP luminescence, 48 h | inhibition, % (no concentration beside the values) | 300,000 compounds, 0.17% hits | AID 1554, 2009; in the data active = inhibition above about 50%; inconclusive = no clear call, values can overlap the other calls
PrP UTR inh: inhibition of PrP 5' UTR reporter expression. cell-based PrP 5' UTR mRNA reporter, plate reader. 340,000 compounds, 0.35% hits. AID 488862, 2010. inhibition, % (no concentration beside the values); in the data active = inhibition above about 52%; note: 0 = median of the neutral control wells
PfHsp40 yeast: rescue of yeast from PfHsp40 toxicity, primary screen, S. cerevisiae, ATP luminescence; S. cerevisiae expressing PfHsp40, growth rescue; growth rescue, % at 12.5 µM; 340,000 compounds, 0.68% hits; AID 504582, 2011; in the data active = growth rescue above about 28%, passing the limit was not always enough; inconclusive = no clear call, values can overlap the other calls;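 note: yeast W303a lacking pdr1 and pdr3 grown in galactose medium; growth measured after three days at 30 °C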
RecA intein inh: Mtb RecA intein splicing inhibitors, primary screen, biochemical, fluorescence, HTS; Protein RecA (Mycobacterium tuberculosis (strain ATCC 25618 / H37Rv)), P9WHJ3; cell-free RecA intein splicing; inhibition, % (test concentration not listed); 290,000 compounds, 0.75% hits; AID 2221, 2009; in the data active = inhibition above about 30%; inconclusive = no clear call, values can overlap the other calls;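 note: 0% = vehicle wells and 100% = reference inhibitor control wells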
Target sequence (P9WHJ3 whole entry, looked up): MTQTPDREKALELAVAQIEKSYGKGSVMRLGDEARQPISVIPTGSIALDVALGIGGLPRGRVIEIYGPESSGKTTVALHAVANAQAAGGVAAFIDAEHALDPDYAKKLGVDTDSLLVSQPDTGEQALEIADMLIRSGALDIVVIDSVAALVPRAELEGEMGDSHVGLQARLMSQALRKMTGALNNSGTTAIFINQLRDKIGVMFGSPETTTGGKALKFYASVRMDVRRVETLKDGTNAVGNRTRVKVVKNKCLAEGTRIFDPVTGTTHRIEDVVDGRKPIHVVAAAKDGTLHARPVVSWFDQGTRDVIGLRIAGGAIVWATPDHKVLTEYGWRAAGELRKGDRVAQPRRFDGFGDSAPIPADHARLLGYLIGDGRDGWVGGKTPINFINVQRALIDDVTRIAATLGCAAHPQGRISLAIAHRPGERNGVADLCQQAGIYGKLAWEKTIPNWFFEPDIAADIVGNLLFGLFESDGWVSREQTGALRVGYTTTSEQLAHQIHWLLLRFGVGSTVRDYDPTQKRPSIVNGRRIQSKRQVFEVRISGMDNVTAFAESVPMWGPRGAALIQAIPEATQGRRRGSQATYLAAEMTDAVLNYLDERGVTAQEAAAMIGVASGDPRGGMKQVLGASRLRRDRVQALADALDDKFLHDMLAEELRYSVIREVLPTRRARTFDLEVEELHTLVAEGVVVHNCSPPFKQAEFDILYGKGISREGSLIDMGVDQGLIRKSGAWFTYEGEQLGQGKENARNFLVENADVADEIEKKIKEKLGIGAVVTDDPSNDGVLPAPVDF
PrPC surface inh: inhibitors of human cell surface prion protein PrPC, primary screen, cell-based, TR-FRET. 370,000 compounds, 0.43% hits. inhibition, % at 13.8 µM. Major prion protein (Homo sapiens), P04156. TR-FRET read-out; in the data active = inhibition above about 24%; note: 0% = median of the test wells and 100% = reference compound wells
SSB-PriA inh: inhibitors of Klebsiella pneumoniae PriA binding to SSB C-terminal tail, primary screen, biochemical, AlphaScreen; PriA–SSB C-terminal tail interaction (Klebsiella pneumoniae); AlphaScreen SSBct-PriA binding, biotinylated peptide; inhibition, % at 33 µM; 430,000 compounds, 0.6% hits; AID 1272365, 2023; in the data active = inhibition mostly above about 37%, no sharp cut-off; inactive = mostly below about 20%;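 note: plate controls were negative control peptide for no effect and reference peptide for full effect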
Starred values were filed as active, the others as inactive; i = inactive; ? = inconclusive; nt = not tested or not shown; ! = repeats disagree.

SMILES	BJeLR lethal	PrP UTR inh	PfHsp40 yeast	RecA intein inh	PrPC surface inh	SSB-PriA inh
CC(C)N(CC(=O)Nc1ccc(Cl)cc1C(F)(F)F)C(=O)CCl	-6.1	-6.2	-0.4	59.1*	-8.3	-9.1
Cc1ccc(N2CC(C(=O)NCCn3cccnc3=O)CC2=O)cc1C (stereo not drawn)	nt	nt	nt	nt	nt	40.6
Clc1ccc(NNc2ccnc3cc(Cl)ccc23)cc1	-1.7	-28.0	0.3	-0.1	1.5	76.2*
CCOC(=O)COc1ccccc1/C=C\[N+](=O)[O-]	48.6	-23.8	71.4*	0.7	nt	-3.9
Cc1ccccc1NC(=O)CSc1ccc(-c2ccccn2)nn1	-0.1	-3.5	380.9*	-2.0	-4.9	7.9
O=C(O)c1cccc2c1-c1ccc([N+](=O)[O-])cc1C2=O	nt	-34.6	-2.1	nt	-44.9	-12.2
COc1ccc(S(=O)(=O)Nc2ccc3c(c2)C(=O)N(C)CCO3)cc1Cl	nt	nt	nt	nt	nt	-11.0
CSc1ncccc1C(=O)Nc1ccc2c(c1)N(S(=O)(=O)c1ccc(F)cc1)CCC2	nt	nt	nt	nt	nt	7.0
Cc1ccc(C(=O)C(C)OC(=O)c2cccnc2)cc1 (stereo not drawn)	nt	nt	nt	nt	nt	13.0
CCN(CC)c1ccc(/C=N/NC(=O)c2ccco2)cc1	0.5	-51.2	-1.0	-1.7	4.4	nt
O=C(NC1CC1)c1cccc(Oc2ccccc2)c1	-10.7	-35.7	77.0*	-1.2	4.7	1.8
O=C(O)c1ccccc1C(=O)c1cccc2c(F)cccc12	nt	-13.0	-1.1	nt	3.0	-15.8
Cc1ccc(Nc2c(-c3ccccc3O)nc3cnccn23)cc1	8.3	-8.9	57.8*	7.9	6.1	2.5
COc1ccccc1C1NC=C([N+](=O)[O-])C=C1[N+](=O)[O-] (stereo not drawn)	-4.8	-13.9	-0.5	-1.5	-25.4	44.9*
Cc1ccc(Sc2ncnc3onc(C)c23)c(C)c1	nt	-1.0	-0.9	nt	2.4	-9.4
Cc1[nH]nc2c1C(c1cc(Br)cs1)C(C#N)=C(N)O2 (stereo not drawn)	21.3	0.2	-1.1	53.1*	-3.5	-6.8
Nc1nc2nccc(-c3ccc(Cl)cc3)n2n1	nt	-57.7	184.5*	nt	1.3	-3.8
O=C(CSc1cccc2cccnc12)N1CCc2ccccc2C1	nt	nt	nt	nt	nt	91.3*
COc1ccccc1N1CCN(c2nc3c(-c4ccccc4Cl)csc3c(=O)[nH]2)CC1	nt	nt	nt	nt	nt	2.0
C#CCOCCOCCOCCNc1nc(N2CCN(C(=O)CCCCCCCCCCNC(=O)Cn3cc(CCCCCN)nn3)CC2)nc(N2CCN(C(=O)CCCCCCCCCCNC(=O)Cn3cc(C[C@@H](C)O)nn3)CC2)n1	nt	-19.3	38.3*	nt	nt	-3.8
CC(=O)OC[C@H]1O[C@@H](Sc2cccc3cccnc23)[C@H](OC(C)=O)[C@@H](OC(C)=O)[C@H]1OC(C)=O	-5.2	-7.4	-0.9	-0.9	1.6	40.2*
CC(Oc1ccc(Cl)cc1)C(=O)NNC(=S)NC(=O)c1ccco1 (stereo not drawn)	11.5	7.2	68.3*	-3.2	6.6	28.6
COCCn1c(C(=O)N[C@H]2CCN(c3nccs3)C2)cc2c(=O)n3ccccc3nc21	nt	nt	nt	nt	nt	-11.0
Cc1cc(C(=O)N/N=C/c2cccc(OC(=O)c3ccco3)c2)n[nH]1	12.1	-13.3	0.6	43.9*	2.1	nt
Cc1noc(C2CCCN2C(=O)NCCCc2ccccc2)n1 (stereo not drawn)	nt	nt	nt	nt	nt	54.0*
SMILES	BJeLR lethal	PrP UTR inh	PfHsp40 yeast	RecA intein inh	PrPC surface inh	SSB-PriA inh
CC(C)(C)OC(=O)NCc1ccc(CNC(=O)c2nc[nH]c2C(=O)NCc2ccc(CNC(=O)OC(C)(C)C)cc2)cc1	nt	-16.6	0.7	nt	0.1	-7.3
CN1CCN(c2cc(N3CCN(C(=O)c4ccco4)CC3)c3c4c(onc24)-c2ccccc2C3=O)CC1	8.6	-35.6	0.6	5.0	nt	76.7*
CCOC(=O)c1c(-c2ccccc2)nc2cc(C)ccn12	-10.2	-45.8	1.7	2.5	6.3	-10.8
CCOc1ccc(-c2cc(C(=O)Nc3ccc(S(=O)(=O)N(CC)c4ccccc4)cc3)no2)cc1	nt	nt	nt	nt	nt	-5.0
CCCC(CCC)=NNc1ccc(S(=O)(=O)Nc2ccccc2OC)cc1[N+](=O)[O-]	-0.9	-10.3	-0.4	-2.1	1.5	41.2*
Cc1ccc(S(=O)(=O)NC2CCCC2)cc1C	-1.3	-40.4	0.3	-2.3	-1.9	-17.1
CC(O)(CNC(=O)C(=O)Nc1ccccc1C#N)c1ccc(-c2ccccc2)cc1 (stereo not drawn)	nt	nt	nt	nt	nt	-7.0
CCN1/C(=C/c2ccc3cc(C)ccc3[n+]2C)Sc2ccc3sccc3c21	nt	-10.2	153.0*	nt	15.0	12.7
O=C(CSc1ccc2nnc(-c3cccs3)n2n1)NC1CCCC1	nt	nt	nt	nt	nt	1.0
COc1cc(/C=N\NC(=O)c2ccc(C(=O)N/N=C\c3ccc(O)c(OC)c3)cc2)ccc1O	nt	nt	nt	nt	nt	1.0
Cc1nnc(NN=Cc2cccs2)[nH]c1=O	nt	nt	nt	nt	nt	-2.8
C#CCOCCOCCOCCNc1nc(N2CCN(C(=O)CCCCCCCCCCNC(=O)[C@@H](CCSC)n3cc(CCO)nn3)CC2)nc(N2CCN(C(=O)CCCCCCCCCCNC(=O)[C@H](CCC(=O)O)n3cc(CCCCCN)nn3)CC2)n1	nt	-15.3	0.5	nt	nt	10.3
CCOC1=C(C#N)CC2(CC1)c1ccccc1-c1ccccc12	nt	-17.4	1.1	nt	-0.7	-13.2
Cc1cc(C)nc(SCc2cc(=O)c(OC(=O)c3ccc4c(c3)OCO4)co2)n1	nt	nt	nt	nt	nt	-7.0
CCC(=CC(=O)c1ccncc1)Nc1ccc(Br)cc1	nt	nt	nt	nt	nt	19.6
CCOC(=O)c1c(-c2cc(OC)c(OC)c(OC)c2)csc1NC(=O)c1ccccc1	nt	nt	nt	nt	1.2	nt
Cc1noc(C)c1S(=O)(=O)NCCn1ccc(C(F)(F)F)n1	nt	nt	nt	nt	nt	-1.0
CN(C)c1ccc(C=C2C(=O)OC(C)(C)OC2=O)cc1	-1.2	-0.7	-1.7	-1.1	3.3	-4.6
Cc1ccc(-c2csc(NNC3=NCCCCC3)n2)cc1	nt	nt	nt	nt	nt	62.0*
COc1ccc(CC(=O)Nc2ccc3c(c2)CC(=O)N3)cc1OC	nt	nt	nt	nt	nt	-16.0
COc1cccc(C2=CC(c3cc(OC)ccc3OC)n3nnnc3N2)c1 (stereo not drawn)	-3.6	-23.7	2.6	-3.0	-2.8	-36.6
CCCOc1ccc(C(=O)NNC(=S)NC(C)=O)cc1	4.7	4.6	52.4*	9.9	0.1	0.0
O=C1CC(c2ccccc2F)C(=O)N1 (stereo not drawn)	nt	nt	nt	nt	nt	42.0*
O=c1c2ccccc2nc(-c2ccc(-c3ccccc3)cc2)n1-c1ccncc1	5.3	-22.0	340.6*	12.4	4.0	8.0
COc1ccc(C2=NN(c3ccc(C(=O)O)cc3)C(c3ccc(OC)c(OC)c3)C2)cc1 (stereo not drawn)	4.2	2.9	112.3*	i	-2.9	-13.4
SMILES	BJeLR lethal	PrP UTR inh	PfHsp40 yeast	RecA intein inh	PrPC surface inh	SSB-PriA inh
Cc1cc(=O)c2cc(C(=O)Nc3ccncc3)ccc2[nH]1	nt	nt	nt	nt	nt	8.0
CS(=O)(=O)N1CCCc2cc(NC(=O)c3cccs3)ccc21	nt	nt	nt	nt	nt	-1.0
COC(=O)c1ccc(NC(=O)CSc2ccc(-c3ccccn3)nn2)cc1	-23.2	-22.2	0.2	1.9	-1.2	37.0*!
Cc1cccc(NC(=S)NNC(=O)c2csc3c2CCCC3)c1	0.3	-25.0	140.7*	9.0	8.6	16.6
NC(N)=NN=Cc1cn(-c2ccccc2)nc1-c1cccs1	nt	nt	nt	nt	nt	19.7
CN(C)C(=O)CSc1cccc2cccnc12	10.0	-11.8	0.3	0.2	-7.5	94.2*
CCCOc1cc(N2CCN(C(=O)C(C)C)CC2)nc(C)n1	nt	nt	nt	nt	nt	-8.0

Assay outcomes deposited in PubChem BioAssay by several laboratories.
